# Source: PubChem
# Only some compounds are listed: those with a hit (about 2.4% of all), similar ones and a draw of the others.
# M1 PAM parental: nonselective activator or artifact in parental CHO-K1 calcium assay. ATP EC20, Fluo-8 calcium fluorescence; 0% at ATP EC20, 100% at ATP max. AID 602247. activation, % at 3 µM. hit rate 0.02% among 360,000;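 active means activation above the run cutoff, the mean activation of all test compounds plus 3 SD, cut at about 40% in these data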;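 further: peak over basal fluorescence ratio in a 140 s read after ATP addition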
# CHO-K1 Ca antag: counter-screen for M1 antagonists: effect in parental CHO-K1 cells. ATP-induced calcium, Fluo-8 fluorescence. inhibition, % at 3 µM. hit rate 0.6% among 360,000;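 active means inhibition above a per-plate cutoff, the plate's mean sample inhibition plus 3 SD, cut at about 24% in these data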
# CHRM1 agonist: agonists of human M1 muscarinic receptor; P11229; CHO-K1 hM1, Fluo-8 calcium fluorescence, agonist mode; 0% DMSO, 100% acetylcholine EC100; activation, % at 3 µM; hit rate 0.33% among 360,000;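 active means activation above the run's mean compound activation plus 3 SD, cut at about 16% in these data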;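 further: peak over basal fluorescence ratio within a 140 s kinetic read after compound addition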
# Target sequence (P11229 whole entry, looked up): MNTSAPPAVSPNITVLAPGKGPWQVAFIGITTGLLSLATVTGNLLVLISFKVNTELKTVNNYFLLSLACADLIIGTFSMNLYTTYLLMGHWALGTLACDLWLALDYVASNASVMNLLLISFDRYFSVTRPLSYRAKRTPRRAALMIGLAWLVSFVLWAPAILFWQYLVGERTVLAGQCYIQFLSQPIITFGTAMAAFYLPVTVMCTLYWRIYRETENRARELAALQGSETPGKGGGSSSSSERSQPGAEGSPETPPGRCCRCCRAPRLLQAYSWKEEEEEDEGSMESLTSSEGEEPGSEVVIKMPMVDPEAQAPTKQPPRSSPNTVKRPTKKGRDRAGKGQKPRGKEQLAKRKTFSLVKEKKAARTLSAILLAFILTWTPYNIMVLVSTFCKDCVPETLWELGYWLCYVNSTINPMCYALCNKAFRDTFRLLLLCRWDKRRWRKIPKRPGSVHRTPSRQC
# CHRM1 PAM: potentiates human M1 receptor response to acetylcholine; P11229; CHO-K1 hM1, Fluo-8 calcium fluorescence, ACh EC20; 0% = ACh EC20, 100% = maximal ACh; activation, % at 3 µM; hit rate 0.088% among 360,000; in the data active means activation above about 19%, passing the limit was not always enough
# M1 antag: blocks human M1 muscarinic receptor. P11229. CHO-K1 hM1, Fluo-8 calcium fluorescence, ACh EC80 antagonist. inhibition, % at 3 µM. hit rate 1.3% among 360,000. AID 588852;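 active means percent inhibition above its own plate's cutoff, namely the mean of that plate's compound wells plus 3 SD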;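 further: peak over basal fluorescence ratio during 140 s after agonist addition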
# M1 ag parental: counter-screen for M1 agonists: effect in parental CHO-K1 cells; Fluo-8 calcium fluorescence; scaled to maximal ATP response, vehicle zero; activation, % at 3 µM; hit rate 0.48% among 360,000; AID 602248; in the data active means activation above about 15%;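 further: untransfected CHO-K1 host cells lacking M1 receptor as counterscreen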
# A number is an active result; 0 = inactive; - = no result shown.
SMILES,M1 PAM parental,CHO-K1 Ca antag,CHRM1 agonist,CHRM1 PAM,M1 antag,M1 ag parental
O=C(NCC(=O)N(CC1CCCO1)C(C(=O)NC1CCCCC1)c1ccccc1)c1cccs1 (configuration not stated),0,0,0,0,0,0
Cc1cc(C)cc(NC(=O)CN2CCCN(S(=O)(=O)c3ccc(Br)s3)CC2)c1,0,0,0,0,0,0
CCCc1ncc(C(O)c2cccc3ccccc23)n1C (configuration not stated),0,0,0,0,0,0
COc1ccc(OC)c(NC(=O)COC(=O)CCNc2ccccc2OC)c1,0,0,0,0,0,0
S=c1nc(-c2ccccc2)c(-c2ccccc2)n[nH]1,0,0,0,0,0,0
O=C1C2CCCN2C(c2cccs2)N1c1ccc(F)cc1 (configuration not stated),0,0,0,0,0,0
CC(=O)O[C@@H]1C[C@@]2(C)[C@@H](CC[C@H]2[C@@H](C)/C=C\CC(C)C)C2=C[C@@H](O)[C@@]3(O)C[C@@H](O)[C@H](O)C[C@]3(CO)[C@]21O,0,0,0,0,0,0
CC(=O)OC[C@@H]1CN(Cc2ccccc2)C[C@H](n2cnc3c(N4CCOCC4)ncnc32)O1,0,0,0,0,0,0
CCOC(=O)C1CCN(C(=O)CCCn2nc(C)c3c(C)n(-c4ccc(C)cc4)nc3c2=O)CC1,0,0,0,0,0,0
CC(=O)Nc1ccc(-n2c(=O)c3ccccc3c3ccccc3c2=O)cc1,0,0,0,0,0,0
CC(C)CCC(CCN1CCCC1)c1ccc2c(c1)OCO2 (configuration not stated),0,0,0,0,57,0
CCCCNc1c(-c2ccc(OC)c(Sc3ccc(OC)cc3)c2)nc2ccccn12,0,0,0,0,50.2,0
O=c1c2ccccc2nc(SCc2ccc([N+](=O)[O-])cc2)n1-c1ccccc1,0,0,0,23,0,0
CC(NC(=O)NCCCC(=O)O)(C(F)(F)F)C(F)(F)F,0,25,0,0,0,0
COc1ccccc1N1CCN(CC(=O)Nc2ccccc2C(=O)NC(C)c2ccccc2)CC1 (configuration not stated),0,0,0,0,35,0
Cc1cc(/C=C(\C#N)C(=O)NCc2ccco2)c(C)n1-c1cccnc1,0,0,0,0,0,0
COCCNC(=O)c1cc2c(=O)[nH]c3ccccc3c2s1,0,0,0,0,0,0
Oc1c(C=Nc2ccccc2Cl)[nH]c2ccccc12,0,0,0,0,0,0
NC(=O)C1CCN(CCS(=O)(=O)c2ccc(Cl)cc2)CC1,0,0,0,0,0,0
COC(=O)c1cccc(NC(=O)Nc2ccc(Cl)cc2Cl)c1,0,27.6,0,0,0,0
Cc1ccc(N(C)C(=O)N2CCN(S(=O)(=O)c3ccc(C)cc3)CC2)cc1,0,0,19,25,0,0
O=C(NCC1CCCO1)Nc1ccc(Cl)cc1 (configuration not stated),0,0,0,0,0,0
COC(=O)C1=CN(Cc2ccccc2)C=C(C(=O)OC)C1c1ccc(O)c(OC)c1,0,25.4,0,0,0,0
CC(=O)Nc1ccc(NC(=O)C(C)OC(=O)C23CC4CC(CC(Cl)(C4)C2)C3)cc1 (configuration not stated),0,0,0,0,0,0
CC(OC(=O)CC1CC2CCC1C2)C(=O)Nc1ccc(N2CCOCC2)cc1 (configuration not stated),0,0,0,0,0,0
SMILES,M1 PAM parental,CHO-K1 Ca antag,CHRM1 agonist,CHRM1 PAM,M1 antag,M1 ag parental
COc1ccccc1N1CCN(C(=O)c2n[nH]c3ccccc23)CC1,0,0,0,0,0,0
C/C(=N/NC(=O)CNc1ccc(C)cc1)c1ccc(Br)s1,0,0,0,0,0,21
CC(C)Oc1cccc(C(=O)NC(=S)Nc2ccc(N3CCN(C)CC3)cc2)c1,0,0,0,0,98.9,0
O=C(NNC(=S)NC(=O)c1ccccc1Cl)c1cccc([N+](=O)[O-])c1,0,0,19,0,0,0
CCOC(=O)COc1ccc2c(c1)C(=O)CC(C)(c1cccnc1)O2 (configuration not stated),0,0,0,0,0,15
Cc1ncc([N+](=O)[O-])n1CC(O)CCl (configuration not stated),0,0,17,0,0,0
S=C(NCCC(c1ccccc1)c1ccccc1)Nc1cccc(Cl)c1,0,26,0,0,0,0
c1ccc2c(c1)[nH]c1ccncc12,0,0,18,0,0,0
Cn1c(N)c(C(=O)COC(=O)c2cc(S(=O)(=O)N3CCCCC3)ccc2Cl)c(=O)n(C)c1=O,0,0,0,0,0,0
C[C@@H](c1ccccc1)N1C[C@@H](COCc2ccccc2)Oc2cc(N3CC[C@H](O)C3)ccc2S1(=O)=O,0,0,-,-,-,0
CCN(CC)CCNC(=O)C12CC3CC(CC(C3)C1)C2,0,0,0,0,0,0
Clc1ccc(C2=CSC3=NCCN23)cc1Cl,0,0,0,0,17,0
CC1=CC(C)(C)N(C(=O)CNC2CCCCC2)c2cc(C)ccc21,0,0,0,0,99.5,0
OC(CCN1CC2CCC(CC2)C1)(Cc1ccccc1)c1ccco1 (configuration not stated),0,0,0,0,85.5,0
C(=C\c1ccccc1)/CN1CCN(C(c2cccc3ccccc23)c2nnnn2C2CCCC2)CC1 (configuration not stated),0,0,0,0,95,0
N#Cc1ccc(-c2cn3c(n2)SCC3)cc1,0,0,0,0,0,0
CS(=O)(=O)N1CCN(CC2CC3C=CC2C3)CC1 (configuration not stated),0,0,45,0,0,0
CCN1/C(=C/C(=O)c2ccco2)Sc2ccccc21,0,0,0,0,0,0
O=C(NC12CC3CC(CC(C3)C1)C2)c1cc(F)c(F)c(F)c1F,0,0,0,0,0,0
CCN1C(=O)[C@H]2[C@@H](c3ccc(-c4ccccc4)cc3)N3CCCC[C@@]3(C(=O)OC)[C@H]2C1=O,0,0,0,0,0,0
CC(=O)Nc1ccc(C(=O)OCCCOC(=O)c2ccc(NC(C)=O)cc2)cc1,0,0,0,0,0,0
CNCC/C=C1/c2ccccc2CSc2ccccc21,0,0,0,0,95.0,0
COC(=O)c1csc(-c2ccc(CO)o2)n1,0,0,0,0,0,0
CN(C)c1ccc(-c2csc(C(O)c3ccc(F)c(F)c3)n2)cc1 (configuration not stated),0,23.8,41.7,0,42.2,34.8
CC(C)C(C(=O)Nc1ccncc1)c1ccc(Cl)cc1 (configuration not stated),0,0,0,0,0,16.7
CC(C)c1ccc(OCC(O)CNC(C)c2ccccc2)cc1 (configuration not stated),0,0,0,0,0,21
